3T3 cytotox = Cytotoxic Profiling in NIH 3T3 Cell Line of Diverse Libraries Using Quantitative High-Throughput Screening | NIH 3T3 viability, CellTiter-Glo ATP luminescence, 48-72 h | Potency, µM (top dose mostly 96.7 µM), actives largely listed as inhibitors | hit rate 4.3% among 94,000; further: nearly all actives have a fitted effect of over 55% in size
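First NIH 3T3 cells are plated at 400 cells/well; next compound is pinned in; then plates incubate 48 or 72 hr at 37 °C; finally CellTiter-Glo is added and luminescence read after 10 min.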
HEK293 tox = Cytotoxic Profiling in HEK 293 Cell Line of Diverse Libraries Using Quantitative High-Throughput Screening; HEK 293 viability, ATP luminescence (CellTiter-Glo), 48-72 h; Potency, µM (highest dose often 115 µM), actives largely listed as inhibitors; hit rate 6.6% among 94,000; further: nearly all actives have a fitted effect of over 60% in size
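Read-out: CellTiter-Glo ATP luminescence. Cells: HEK 293, 250 cells/well. Exposure: 48 or 72 hr, 37 degree Celsius.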
FLuc inh = Firefly luciferase inhibition profiling of diverse chemical library using quantitative high-throughput screening; Potency, µM (doses to about 115 µM), usual class: inhibitors; hit rate 2.5% among 76,000; AID 1347043, 2019; purified P. pyralis luciferase, luminescence, biochemical; Luciferin 4-monooxygenase (Photinus pyralis), P08659; further: nearly all actives have a fitted effect of over 65% in size
Target sequence (P08659 whole entry, looked up): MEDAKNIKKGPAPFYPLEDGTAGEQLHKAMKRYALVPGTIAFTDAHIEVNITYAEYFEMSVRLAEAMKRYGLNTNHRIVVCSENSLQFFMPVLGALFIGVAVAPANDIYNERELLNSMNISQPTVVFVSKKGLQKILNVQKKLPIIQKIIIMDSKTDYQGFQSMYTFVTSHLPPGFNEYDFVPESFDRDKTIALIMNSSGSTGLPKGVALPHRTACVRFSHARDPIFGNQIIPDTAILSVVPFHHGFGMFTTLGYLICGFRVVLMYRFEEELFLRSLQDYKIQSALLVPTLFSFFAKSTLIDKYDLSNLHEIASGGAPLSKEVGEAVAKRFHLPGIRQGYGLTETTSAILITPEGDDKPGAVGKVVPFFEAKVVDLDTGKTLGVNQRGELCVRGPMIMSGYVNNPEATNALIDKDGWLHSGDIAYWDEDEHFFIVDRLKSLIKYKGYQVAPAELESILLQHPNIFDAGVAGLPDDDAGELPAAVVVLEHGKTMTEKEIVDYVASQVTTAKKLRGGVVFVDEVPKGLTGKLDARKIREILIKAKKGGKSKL
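Inhibitors were tested against purified firefly luciferase in a biochemical, low-substrate format (both substrates at 10uM) and luminescence measured with a CCD imager.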
hNpr1 antagonist = Natriuretic polypeptide receptor (hNpr1) antagonism - Primary qHTS; hit rate 1.6% among 76,000; AID 1347048, 2019; Atrial natriuretic peptide receptor 1 (Homo sapiens), P16066; HEK293 hNpr1 GloSensor cGMP, ANP-stimulated luminescence; Potency, µM (doses to about 46.3 µM), most hits filed as inhibitors; calls by dose curve; further: nearly all actives have a fitted effect of over 60% in size
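Compound pre-incubated 30 min at room temperature on GloSensor-loaded HEK293 cells stably carrying hNpr1 and the pGS-40F cGMP biosensor. Stimulation uses hNppA at 0.1 nM final; luminescence is taken at baseline and 20 min post-agonist.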
Numbers stand for hits. Only some compounds are listed: those with a hit (about 11% of all), similar ones and a draw of the others. Unless noted, the call rests on the fitted dose curve; in most records, active means well fitted curve in the direction sought with a large enough effect; inconclusive means small, poorly fitted or top-dose-only effect, or another doubt; inactive means no such curve, though single readings can be large; an effect the other way counts as inactive or inconclusive.

What do the screens show for `Cc1oc2ccn(Cc3cccc(F)c3)c(=O)c2c1C(=O)NCC1CCCCC1`?
3T3 cytotox: 40µM; HEK293 tox: 40µM; FLuc inh: inactive; hNpr1 antagonist: inactive

Results for CN1CC(=O)N(C2CCC2)Cc2c1ncnc2N1CCC(c2ccccc2)CC1 ?
3T3 cytotox: inconclusive; HEK293 tox: 45µM; FLuc inh: inactive; hNpr1 antagonist: inactive

What do the screens show for `CN1CCC(NC(=O)C(C)(C)Oc2nn(CCOc3ccccc3)c3ccccc23)CC1`?
3T3 cytotox: 40µM; HEK293 tox: 89µM; FLuc inh: inactive; hNpr1 antagonist: inactive

How did CC(C)(C)c1[nH]nc2c1C(c1ccnc3ccccc13)CC(=O)N2 (centres undefined) do in these assays?
3T3 cytotox: 31.6µM; HEK293 tox: inactive; FLuc inh: inactive; hNpr1 antagonist: inactive

Results for O=C(Nc1ccc(Cl)cc1)N1CCC(C(=O)N2CCC(N3CCCC3=O)CC2)CC1 ?
3T3 cytotox: inactive; HEK293 tox: inactive

What do the screens show for `Cc1ccc(-c2noc([C@@H]3C[C@@H](O)CN3Cc3ccccc3O)n2)cc1F`?
3T3 cytotox: 45µM; HEK293 tox: inconclusive; FLuc inh: 50µM; hNpr1 antagonist: inactive

What do the screens show for `CC(C)C(=O)N1CCn2c(nnc2C2CCN(Cc3ccc(F)cc3F)C2)C1` (centres undefined)?
3T3 cytotox: inactive; HEK293 tox: inactive

How did O=C(NC1CCN(c2ccnc3ccnn23)C1)c1ccc(Cl)cc1 (centres undefined) do in these assays?
3T3 cytotox: inconclusive; HEK293 tox: 10µM

Results for O=C1CC2(CCN(C(=O)C3CCCN([S+](=O)([O-])c4cccs4)C3)CC2)Oc2ccccc2N1 (centres undefined) ?
3T3 cytotox: inactive; HEK293 tox: inconclusive

How did Cc1cc(C)cc(NC(=O)Cn2c(N3CCN(c4ccccc4)CC3)nc(C)cc2=O)c1 do in these assays?
3T3 cytotox: inconclusive; HEK293 tox: inconclusive; FLuc inh: inactive; hNpr1 antagonist: inactive

Results for O=C(NCc1cccnc1)c1cc(CN2CCC(Cc3ccccc3)CC2)on1 ?
3T3 cytotox: 32µM; HEK293 tox: inactive; FLuc inh: inactive; hNpr1 antagonist: inactive

Results for CN1CCN(C(=O)C2CCc3nc(N4CCN(C(=O)C5CCC5)CC4)sc3C2)CC1 (centres undefined) ?
3T3 cytotox: inactive; HEK293 tox: inactive; FLuc inh: inactive; hNpr1 antagonist: inactive

How did Cc1nc2cccnc2n1CC1CCCN(S(=O)(=O)c2ccc(F)cc2)C1 (centres undefined) do in these assays?
3T3 cytotox: inactive; HEK293 tox: inconclusive; FLuc inh: inactive; hNpr1 antagonist: inactive

Results for O=C1NCCCCCCN(C(=O)CCC2CCCC2)[C@H]2CCC[C@@H]12 ?
3T3 cytotox: inactive; HEK293 tox: inactive; FLuc inh: inactive; hNpr1 antagonist: inactive

How did O=C(NC1CCCN(c2cc(-c3ccc(Cl)cc3)[nH]n2)C1)c1ccc2c(c1)OCO2 (centres undefined) do in these assays?
3T3 cytotox: inconclusive; HEK293 tox: 45µM; FLuc inh: inconclusive; hNpr1 antagonist: inactive

How did O=C(Nc1cccnc1)[C@@H]1CCCN1c1ccnc2ccnn12 do in these assays?
3T3 cytotox: inactive; HEK293 tox: inactive

How did Cc1noc(C)c1-c1cc2cc(C(C)C)oc2c(Nc2ccn(C)n2)n1 do in these assays?
3T3 cytotox: inconclusive; HEK293 tox: 63µM; FLuc inh: inactive; hNpr1 antagonist: inactive

What do the screens show for `O=C1CCN(S(=O)(=O)c2ccccc2)CCCN(C(=O)c2cccc3[nH]ccc23)CCN1`?
3T3 cytotox: inactive; HEK293 tox: inactive; FLuc inh: inactive; hNpr1 antagonist: inactive

How did COc1cccc(C(=O)N2CCC(N3C[C@H](O)C[C@H]3C(=O)NCc3ccc(F)cc3)CC2)c1 do in these assays?
3T3 cytotox: inactive; HEK293 tox: inactive; FLuc inh: inactive; hNpr1 antagonist: inactive

How did CCc1cccc(NC(=O)Cn2c(-c3cnccn3)nc(C)c(C)c2=O)c1 do in these assays?
3T3 cytotox: inactive; HEK293 tox: inconclusive; FLuc inh: inactive; hNpr1 antagonist: inactive

How did O=C(NCc1ccccc1)C1CCCN1c1nccc(Nc2ccccc2F)n1 (centres undefined) do in these assays?
3T3 cytotox: inactive; HEK293 tox: inconclusive

What do the screens show for `CCOc1ccccc1C1NC(=O)N(CC(=O)Nc2ccc(OC)c(Cl)c2)C2=C1C(=O)OC2` (centres undefined)?
3T3 cytotox: inconclusive; HEK293 tox: inactive; FLuc inh: inconclusive; hNpr1 antagonist: inactive

How did CC(=O)N1CCNc2cc(NCc3ccc(F)cc3)ncc2C1 do in these assays?
3T3 cytotox: inactive; HEK293 tox: inactive; FLuc inh: inconclusive; hNpr1 antagonist: inactive

How did COc1ccccc1C(=O)N1CCC2(CC1)COc1ccccc1CN2 do in these assays?
3T3 cytotox: inconclusive; HEK293 tox: 63µM; FLuc inh: inactive; hNpr1 antagonist: inactive

How did CC1(NC(=O)C2CC2)CN(Cc2nc(-c3ccc(Oc4ccccc4)cc3)cs2)C1 do in these assays?
3T3 cytotox: inconclusive; HEK293 tox: 35.5µM; FLuc inh: inconclusive; hNpr1 antagonist: 8.91µM

Results for COC(=O)c1cccc(C(=O)N[C@H]2CO[C@H]3[C@@H]2OC[C@H]3OC(=O)Nc2ccc(Oc3ccccc3)cc2)c1 ?
3T3 cytotox: inactive; HEK293 tox: 10µM; FLuc inh: inactive; hNpr1 antagonist: inactive

Results for CC(C)(Oc1nn(CCOc2ccccc2)c2ccccc12)C(=O)Nc1cccnc1 ?
3T3 cytotox: inconclusive; HEK293 tox: inconclusive; FLuc inh: inactive; hNpr1 antagonist: inactive

Results for CCn1c2c(c(=O)n1Cc1ccccc1)CCN(Cc1cncc(OC)c1)C2 ?
3T3 cytotox: 79.4µM; HEK293 tox: inactive; FLuc inh: inactive; hNpr1 antagonist: inactive

Results for CN(Cc1ccccc1)C(=O)Cc1ccc(N(Cc2ccccc2)C(=O)c2ccco2)cc1 ?
3T3 cytotox: inconclusive; HEK293 tox: inconclusive; FLuc inh: inactive; hNpr1 antagonist: inactive

What do the screens show for `NC(=O)c1cc2c(nc1N1CCC3(CCCN(CC4CCC4)C3)C1)CCC2` (centres undefined)?
3T3 cytotox: inactive; HEK293 tox: inactive; FLuc inh: inactive; hNpr1 antagonist: inactive

Results for O=C1Nc2ccc(-c3cccc(C(F)(F)F)c3)cc2C(=O)N2CCN(C(=O)C3CCCC3)C[C@@H]12 ?
3T3 cytotox: inconclusive; HEK293 tox: 39.8µM; FLuc inh: inactive; hNpr1 antagonist: inactive

What do the screens show for `COc1cccc(NC(=O)C2(C)CCc3cnc(NCc4ccccc4)nc32)c1` (centres undefined)?
3T3 cytotox: inconclusive; HEK293 tox: 71µM; FLuc inh: inactive; hNpr1 antagonist: inactive

What do the screens show for `CCNC(=O)NC[C@H]1Cn2c(-c3cccc(Cl)c3)cnc2CO1`?
3T3 cytotox: inconclusive; HEK293 tox: inactive; FLuc inh: inactive; hNpr1 antagonist: inactive

Results for Cc1cc(Cn2cc3c4c(cccc42)[C@H](CC(C)C)N[C@H](C(=O)NCCN2CCCC2)C3)no1 ?
3T3 cytotox: 22.4µM; HEK293 tox: 28.2µM; FLuc inh: inactive; hNpr1 antagonist: inactive

Results for O=C1[C@H]2CN(Cc3ccc(F)c(F)c3)C[C@H]2C(=O)N1Cc1ccc2c(c1)OCO2 ?
3T3 cytotox: inactive; HEK293 tox: inactive; FLuc inh: inactive; hNpr1 antagonist: inactive

Assay outcomes deposited in PubChem by National Center for Advancing Translational Sciences (NCATS).
